# Sampled rows, rich in hits. Any-hit rate of the full collection: about 12%.
# Sfp PPTase inh: qHTS Assay for Inhibitors of Bacillus subtilis Sfp phosphopantetheinyl transferase (PPTase). 4'-phosphopantetheinyl transferase ffp (Bacillus subtilis), Q9F4F7. Biochemical Sfp PPTase activity, qHTS. Potency, µM, actives largely listed as inhibitors. 3.5% of 310,000 active. AID 1490, 2009;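 further: the enzyme is Sfp with the accession as filed and its product quenches rhodamine fluorescence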
#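 Buffer: 50 mM Hepes-Na pH 7.6, 10 mM MgCl2, 0.01% Nonidet P-40, 0.01% BSA. Enzyme 15 nM, pre-exposed to compound 15 min; substrates then added and fluorescence change tracked over 30 min.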
# BAZ2B inh: qHTS Assay for Inhibitors of BAZ2B | Bromodomain adjacent to zinc finger domain protein 2B (Homo sapiens), Q9UIF8 | AlphaScreen BAZ2B-H3K14Ac peptide displacement | Potency, µM (highest dose often 114 µM), actives largely listed as inhibitors | 4.4% of 360,000 active | AID 504333, 2011; further: nearly all actives have a fitted effect of over 60% in size
#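 Inhibition is scored as reduced AlphaScreen emission. The BAZ2B/b-H3(5-23)K14Ac complex (50 nM each) in PBS pH 7.4, 0.01% Tween-20 meets compound (up to 110 uM) for 30 min at RT before bead addition.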
# G9a inh: qHTS Assay for Inhibitors of Histone Lysine Methyltransferase G9a | G9a H3K9 monomethylation, AlphaScreen, 2 h | 8.8% of 350,000 active | Potency, µM (top dose mostly 102 µM), actives largely listed as inhibitors | Histone-lysine N-methyltransferase EHMT2 (Homo sapiens), Q96KQ7; further: nearly all actives have a fitted effect of over 75% in size
#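 AlphaScreen detection with an anti-monomethyl H3K9 antibody quantified product after a 2 h room-temperature reaction containing 500 nM biotinylated H3K9 peptide, 20 µM SAM and 20 nM enzyme, which had been preincubated 15 min with compound.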
# JMJD2A Tudor: qHTS Assay for Inhibitors of JMJD2A-Tudor Domain | Lysine-specific demethylase 4A (Homo sapiens), O75164 | 4.4% of 390,000 active | AlphaScreen JMJD2A-Tudor / H3K4me3 peptide binding | Potency, µM (highest dose often 114 µM), actives largely listed as inhibitors; further: nearly all actives have a fitted effect of over 50% in size
# HP1b chromo inh: HTS for Inhibitors of HP1-beta Chromodomain Interactions with Methylated Histone Tails. AlphaScreen HP1-beta / biotin-H3K9me3 peptide binding. Potency, µM (highest dose often 114 µM), actives largely listed as inhibitors. 0.56% of 390,000 active. AID 540317, 2011; further: nearly all actives have a fitted effect of over 70% in size
#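 AlphaScreen: HP1-beta (50 nM) preformed 30 min with biotin-H3(1-18)K9me3 peptide (50 nM) in PBS pH 7.4, 0.01% Tween-20. Compound added for 30 min at RT, then streptavidin donor/nickel chelate acceptor beads (10 ug/mL) for 30 min.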
# TDP1 inh: qHTS Assay for Inhibitors of Tyrosyl-DNA Phosphodiesterase (TDP1); recombinant TDP1, AlphaScreen DNA substrate cleavage; 0.28% of 350,000 active; Potency, µM (highest dose often 130 µM), hits mostly inhibitors; Tyrosyl-DNA phosphodiesterase 1 (Homo sapiens), Q9NUW8; AID 485290, 2010; further: nearly all actives have a fitted effect of over 40% in size
# Target sequence (Q9NUW8 whole entry, looked up): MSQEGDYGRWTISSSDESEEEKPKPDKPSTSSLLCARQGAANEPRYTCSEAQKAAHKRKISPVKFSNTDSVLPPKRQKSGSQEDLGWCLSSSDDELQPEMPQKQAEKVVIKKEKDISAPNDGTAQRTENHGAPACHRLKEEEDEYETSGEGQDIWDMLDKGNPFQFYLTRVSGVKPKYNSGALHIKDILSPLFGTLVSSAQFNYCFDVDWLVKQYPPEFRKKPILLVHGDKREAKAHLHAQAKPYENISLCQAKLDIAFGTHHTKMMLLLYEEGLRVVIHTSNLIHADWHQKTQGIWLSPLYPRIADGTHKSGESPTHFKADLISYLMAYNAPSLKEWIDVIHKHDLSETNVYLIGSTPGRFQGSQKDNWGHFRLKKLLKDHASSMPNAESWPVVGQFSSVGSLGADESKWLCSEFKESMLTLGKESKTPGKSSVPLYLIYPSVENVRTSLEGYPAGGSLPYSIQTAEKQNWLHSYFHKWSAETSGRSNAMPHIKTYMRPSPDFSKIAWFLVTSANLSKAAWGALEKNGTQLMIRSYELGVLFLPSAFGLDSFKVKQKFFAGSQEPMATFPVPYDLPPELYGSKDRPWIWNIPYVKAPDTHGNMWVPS
#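 E. coli-derived human Tdp1, 1 nM final. Cpd preinc 15 min RT; substrate 15 nM final, 5 min RT; AS bead mix 10 ug/ml final, 10 min RT. Signal loss = tyrosine-FITC cleavage. No-enzyme wells = max signal.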
# Hits are given with their value; n = inactive; u = inconclusive; x = not tested or not shown; ! = a repeat was not active; [ ] = another dose, or the depositor's remark. The call rests on the fitted dose curve; in most records, active means well fitted curve in the direction sought with a large enough effect; inconclusive means small, poorly fitted or top-dose-only effect, or another doubt; inactive means no such curve, though single readings can be large; an effect the other way counts as inactive or inconclusive.
SMILES,Sfp PPTase inh,BAZ2B inh,G9a inh,JMJD2A Tudor,HP1b chromo inh,TDP1 inh
Cc1ccc(C(=O)NCCc2nnc3ccc(NCc4ccc5c(c4)OCO5)nn23)cc1,n,u,n,n,n,n
C[C@H]1CN([C@@H](C)CO)C(=O)Cc2cc(NS(=O)(=O)c3cccs3)ccc2O[C@H]1CN(C)S(=O)(=O)c1cn(C)cn1,x,x,x,n,n,n
CCS(=O)(=O)c1ccc2oc(Nc3ccc(C(C)C)cc3)nc2c1,18µM,n,1.8µM,u,16µM,n
Cn1c(-c2ccc(C(C)(C)C)cc2)n[nH]c1=S,n,n,2µM,22µM,n,u
CN(C)CCC[C@]1(c2ccc(F)cc2)OCc2cc(C#N)ccc21,n,n,n[12.7 µM],n,n,x
COc1ccc(OC)c(NCc2cccn2-c2nnc(N3CCC(C)CC3)s2)c1,x,n,7.94µM,u,u,n
O=C(NNc1ccccc1[N+](=O)[O-])NC1CCCCC1,n,n,50.1µM,n,n,n
CC(=O)c1ccc(NC(=O)CSc2cn(CC(=O)N3CCCCC3)c3ccccc23)cc1,x,n,n,n,n,n
Nc1sc(-c2ccccc2)cc1-c1n[nH]c(=S)n1C1CCCCC1,n,n,n,n,n,n
CCCSc1nnc(-c2cnn(-c3ccccc3)c2-n2cccc2)n1C,n,n,13µM,n,n,n
O=C1NC(=O)/C(=C/c2ccco2)N1,x,n,n[0.501 µM],n,n,n
O=C(COC(=O)Cc1cccc(C(F)(F)F)c1)NC1CC1,n,n,n,n,n,n
COC(=O)CSc1nc(C)cc(C)n1,n,n,n,14.1µM,n,n
S=c1nc[nH]c2c1[nH]c1ccc(Cl)cc12,n,n,1.4µM,4.5µM,n,x
CCOC(=O)CC1=NN(c2ccccc2)C(=O)/C1=C\c1ccc(N(C)C)cc1,n,5.6µM,4.5µM,10µM,u,n
COc1ccc(NC(=O)CSc2nnc3c(n2)[nH]c2ccc(S(=O)(=O)N(C)C)cc23)c(OC)c1,x,x,x,n,n,x
O=C1c2ccccc2CC[C@H]1CNCCc1ccc(O)cc1,u,x,x,x,x,n
CN(Cc1ccco1)C(=O)c1c[nH]c2ccc(S(=O)(=O)Nc3ccc4c(c3)OCCO4)cc2c1=O,n,u,89.1µM,n,n,n
C=C[C@@H](C1=CC(=O)C(OC)=C(OC)C1=O)c1ccccc1,11µM,x,x,x,x,n
CCn1c(SCC(=O)Nc2ccc(NC(C)=O)cc2)nnc1C1CC1,n,n,n,n,n,n
COc1ccccc1C(=O)N1CCN(C(=O)Cc2ccccc2)CC1,n,n,n,n,n,n
Cc1cccc(N(C)S(=O)(=O)c2c(C(=O)N3CCCCCC3)c(C)n(C)c2C)c1,x,n,n,n,n,n
COc1cccc(C(=O)CSc2nnc(CNS(C)(=O)=O)n2-c2ccc(C)cc2)c1,n,n,18µM,18µM,u,x
Cc1ccc(C(=O)N/C(=C/c2ccco2)C(=O)NCCCn2ccnc2)cc1,n,31.6µM,u,n,n,n
COc1ccc(OC)c(NC(=O)Nc2c(C)n(C)n(-c3ccccc3)c2=O)c1,x,n,n,n,n,n
SMILES,Sfp PPTase inh,BAZ2B inh,G9a inh,JMJD2A Tudor,HP1b chromo inh,TDP1 inh
NC(N)=N/N=C/c1cc([N+](=O)[O-])ccc1O,n,n,n,n,n,n
COc1ccc(/C(O)=C2/C(=O)C(=O)N(CCCC(=O)O)C2c2ccc(OC)cc2)cc1 (stereo not given),n,u,n,45µM,n,n
O=C1C2C3CCCC3=C3CCCC3C2C(=O)N1c1ccccc1 (stereo not given),n,n,20µM,n,n,n
Cc1c(C(=O)CN2CCN(c3ccccc3)CC2)c2ccccc2n1C,n,u,u,n,n,x
O=C(O)CCNc1cc2ccccc2cc1C(=O)O,u,x,u,40µM,n,n
COc1cc(C(C(=O)NC2CCCC2)N(Cc2ccco2)C(=O)c2snc(C(N)=O)c2N)cc(OC)c1OC (stereo not given),n,n,n,n,n,n
CC(=O)Nc1ccc(S(=O)(=O)N2CCC(N3CCCC3)CC2)cc1,n,u,50µM,3.5µM,u,n
Nc1nc2ccc(S(=O)(=O)N3CCCCC3)cc2s1,10µM,n,6.3µM,n,n,n
C#CCOCCOCCOCCNc1nc(N2CCN(C(=O)CCCCCCCCCCNC(=O)[C@@H](CCC(=O)O)n3cc(CCCCCN)nn3)CC2)nc(N2CCN(C(=O)CCCCCCCCCCNC(=O)[C@H]([C@@H](C)CC)n3cc(CCCCCN)nn3)CC2)n1,x,56µM,n[2.33 µM],u,n,n
CN(C)c1ccc(C(CNS(=O)(=O)c2ccc(F)cc2)N2CCOCC2)cc1 (stereo not given),x,n,n,n,n,n
N#CC1(C#N)CC(C=O)=C(N)C1(C#N)CC(=O)c1ccc(F)cc1 (stereo not given),n,n,32µM,n,n,n
CC(=O)N=c1sc2ccccc2n1C,n,n,n,n,n,n
COc1ccc(NS(=O)(=O)c2ccc3c(c2)NC(=O)CC(=O)N3)cc1OC,n,n,n,n,n,n
C=CCNCCCOc1ccc(Cl)cc1C(C)(C)C,u,40µM,10µM,4.5µM,u,n
CC1CC(C)CN(C(=O)CCc2nnc3ccc(N4CCCCC4)nn23)C1 (stereo not given),n,n,79µM,40µM,n,n
CCCCNS(=O)(=O)c1ccc2nc(SCC(=O)c3ccc(C#N)cc3)[nH]c2c1,n,n,31.6µM,n,n,n
Cc1ccc2[nH]c(=O)c(CN(CCCO)Cc3nnnn3Cc3ccccc3)cc2c1,x,x,x,n,n,n
c1ccc(-c2cn(C[C@H]3CC[C@@H]([C@@H]4CC[C@H](Cn5cc(-c6ccccc6)nn5)O4)O3)nn2)cc1,n,n,n,n,n,x
Cc1cccc(NC(=O)CCC(=O)N/N=C/c2cc([N+](=O)[O-])ccc2O)c1,n,n,n,n,u,n
CCOc1ccc(C2NC(=O)C(C#N)=C(S)N2c2cccc(C)c2)cc1OC (stereo not given),u,n,u,n,n,n
O=C(CCC(=O)c1ccccc1)Nc1cccnc1,n,n,u,n,n,n
Cn1cccc1-c1cc(C(=O)N2CCc3c([nH]c4ccccc34)C2c2ccccn2)[nH]n1 (stereo not given),u,35µM,35µM,50µM,u,n
COc1cccc(C(=O)NCCS(=O)(=O)N2CCOCC2)c1,x,n,22µM,n,n,n[0.505 µM]
CC(=O)c1cccc(NC(=O)c2onc(C)c2Cl)c1,n,n,n,n,n,n
CCCn1c(N)c(N(CCOC)C(=O)COC(=O)c2ccccc2NCCO)c(=O)[nH]c1=O,x,n,8.91µM,n,n,x
Cc1nnc(SCc2ccccc2Cl)c2cc3occc3n12,x,28.2µM,12.6µM,u,n,n
O=C(CN1C(=O)COc2ccccc21)NC1CCCC1,n,n,n,n,n,n
